DRD3 agonist – agonists of human D3 dopamine receptor | D3R DiscoveRx beta-arrestin cells, luminescence, 90 min | max activation, % | 410,000 compounds, 0.58% hits | AID 652048; in the data active = max activation above about 30%; note: 0% is about no effect
Target sequence (P35462 whole entry, looked up): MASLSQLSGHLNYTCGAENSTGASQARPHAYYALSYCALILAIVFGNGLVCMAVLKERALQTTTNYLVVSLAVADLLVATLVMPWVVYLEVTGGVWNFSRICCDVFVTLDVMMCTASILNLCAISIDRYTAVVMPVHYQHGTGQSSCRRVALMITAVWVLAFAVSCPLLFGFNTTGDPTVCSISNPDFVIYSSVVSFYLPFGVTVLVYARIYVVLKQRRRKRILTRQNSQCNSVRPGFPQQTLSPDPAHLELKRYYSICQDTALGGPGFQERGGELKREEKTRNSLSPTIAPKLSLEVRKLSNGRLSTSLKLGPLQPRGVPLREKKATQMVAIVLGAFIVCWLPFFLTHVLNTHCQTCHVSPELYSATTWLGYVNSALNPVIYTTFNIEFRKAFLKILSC
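Cells at 1500/well, incubated overnight, then treated with pinned compounds (dopamine as control) for 90 min at 37 degrees C. DiscoveRx reagent added for 30 - 60 minutes at room temperature; luminescence read.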
DRD3 antagonist – antagonists of human D3 dopamine receptor. P35462. AID 652054. max response, negative = inhibition, %. 360,000 compounds, 2.5% hits. D3R cells, DiscoveRx beta-arrestin luminescence, antagonist mode; active compounds read low; in the data active = max response below about -50%; inconclusive = no clear call, values can overlap the other calls; note: % is set by controls: 0 for no effect and ±100 for the full control effect
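Cells plated overnight at 1500 cells/well, then exposed to library compounds with dopamine controls for 90 minutes at 37 degrees C. DiscoveRx reagent added for 30–60 minutes at room temperature; luminescence read, quantitative HTS format.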
D1 potentiator – potentiators of human D1 dopamine receptor | potentiation, % at 10 µM | P21728 | HEK293 TREx D1 cells, calcium flux, dopamine EC20 potentiation | AID 504651 | 360,000 compounds, 0.036% hits; in the data active = potentiation above about 30%; note: 0% is about no effect
D1 ag – agonists of human D1 dopamine receptor; P21728; HEK293 T-REx D1 cells, calcium flux, agonist mode; activation, % at 2 µM; AID 504660; 360,000 compounds, 1% hits; in the data active = activation above about 30%; note: 0% is about no effect
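Tetracycline-induced HEK293 TREx D1 cells, force-coupled to calcium signalling, were dye-loaded with a no-wash calcium kit. Compound was pin-added after a 10 s baseline. Fluorescence was read kinetically at 1 cycle/s for 180 s, with calcium rises flagged as agonism.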
D1 antag – human D1 dopamine receptor antagonism; P21728; activity change, negative = inhibition, % at 10 µM; 360,000 compounds, 3.2% hits; HEK293 TREx D1 cells, calcium flux, dopamine EC80; active compounds read low; in the data active = activity change below about -30%; note: % is set by controls: 0 for no effect and ±100 for the full control effect
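HEK293 T-REx cells expressing inducible, force-coupled D1 receptor; no-wash Ca dye, 30–90 min RT. Cmpd → 180 s read at 1 Hz → EC80 DA → 180 s read.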
Numbers without * were called inactive; ! = not active in a repeat. Only some compounds are listed: those with a hit (about 6% of all), similar ones and a draw of the others.

For COc1cccc(CNC(=O)C(NS(=O)(=O)c2ccc3c(c2)oc(=O)n3C)C(C)C)c1 (stereo not given) the results were DRD3 agonist 2.0, D1 potentiator -0.2, D1 ag -0.5 and D1 antag 4.2.
`CC1(c2cccc(Br)c2)NC(=O)N(CC(=O)Nc2ccc(F)cc2)C1=O` (stereo not given) gave DRD3 agonist 5.3, DRD3 antagonist 2.1, D1 potentiator -5.5, D1 ag 6.5 and D1 antag -30.7*.
Screening O=C(O)c1ccc(CN2C(=O)CSC2=S)cc1 returned DRD3 agonist -0.7, DRD3 antagonist 15.2, D1 potentiator -8.0, D1 ag 30.5* and D1 antag 11.8.
Screening CCOC(=O)c1cc2c(=O)n3ccccc3nc2n(CC(C)C)c1=NC(=O)C(C)(C)Oc1ccc(Cl)cc1 returned DRD3 agonist 3.7, D1 potentiator 0.1, D1 ag -0.7 and D1 antag 6.1.
CCOC(=O)c1c(CSc2ccccc2)n(C)c2cc(Br)c(O)c(CN(C)C)c12 was read as DRD3 agonist -13.0, DRD3 antagonist -16.1, D1 potentiator -2.5, D1 ag 1.3 and D1 antag 3.0.
`COC(=O)c1c(NC(=O)c2ccc(S(=O)(=O)N3CCCC(C)C3)cc2)sc2c1CCN(C(C)C)C2` (stereo not given) gave DRD3 agonist -14.4, D1 potentiator -2.4, D1 ag -1.2 and D1 antag -3.9.
Screening CCCCCCC1CCC(C(=O)Nn2c(C)nc3ccccc3c2=O)CC1 (stereo not given) returned DRD3 agonist 30.4*, DRD3 antagonist 18.2, D1 potentiator -2.2, D1 ag 1.7 and D1 antag 8.0.
`C=CC1=C2C=C(C3CC3)N(CC3CC3)C=C2C(=O)C(C)(OC(=O)c2ccco2)C1=O` (stereo not given) gave DRD3 agonist -8.2 and DRD3 antagonist 0.0.
For CN(CC(=O)Nc1ccc(N2CCOCC2)cc1)C(=O)c1cc(F)c(F)cc1Cl the results were DRD3 agonist 9.2, DRD3 antagonist -7.9, D1 potentiator -7.5, D1 ag 0.1 and D1 antag -41.9*.
ClCC(CNCc1ccccc1)c1ccccc1 (stereo not given) was read as DRD3 agonist -29.4 and DRD3 antagonist -55.4*.
Screening CCOC(=O)c1c(CN2CCN(C)CC2)oc2ccc(O)cc12 returned DRD3 agonist -2.8, DRD3 antagonist -54.4*, D1 potentiator -1.9, D1 ag 4.8 and D1 antag 5.0.
`Cc1ccc(NC(=O)CS(=O)CC(=O)N(c2ccc(C)cc2)C(C)C(=O)NC2CCCCC2)cc1` (stereo not given) gave DRD3 agonist 1.6, DRD3 antagonist inconclusive, D1 potentiator -3.4, D1 ag 0.3 and D1 antag -6.6.
For COc1ccc(C(CNC(=O)c2ccccc2C)N2CCCC2)cc1 (stereo not given) the results were DRD3 agonist -34.1, DRD3 antagonist -85.3*, D1 potentiator -2.4, D1 ag 0.6 and D1 antag 4.7.
`COC(=O)c1ccc(NC(=O)Cc2ccc(F)cc2)cc1` gave DRD3 agonist -8.1, DRD3 antagonist 0.0, D1 potentiator -3.5, D1 ag -0.1 and D1 antag -30.4*.
Screening Cc1ccc(C(c2ccc(C)o2)c2cccc([N+](=O)[O-])c2O)o1 returned DRD3 agonist -2.1, DRD3 antagonist -73.4*, D1 potentiator 9.7, D1 ag 1.6 and D1 antag 10.8.
Screening S=C(NCCCN1CCOCC1)NN=C1c2ccccc2-c2ccccc21 returned DRD3 agonist -17.8 and DRD3 antagonist -70.6*.
CCn1c(=O)cc(SCC(=O)NCCCN2CCC(C)CC2)c2ccccc21 was read as DRD3 agonist -15.0, DRD3 antagonist 19.0, D1 potentiator -0.3, D1 ag 2.1 and D1 antag 9.1.
CC(C)(C)OC(=O)C[C@H]1C/C=C\C[C@@H](CC(=O)NCCO)C(=O)NCCOC1=O was read as DRD3 agonist -2.1 and DRD3 antagonist -8.1.
Screening COc1ccc(C)cc1NC(=O)Cc1ccc(NC(=O)N2CCCCc3ccccc32)cc1 returned DRD3 agonist 4.0, D1 potentiator -2.2, D1 ag 1.1 and D1 antag -0.4.
For NC(=O)[C@@H]1C[C@]2(NC(=O)NC2=O)c2cc(F)ccc2O1 the results were DRD3 agonist -0.9.
O=C(NCC(c1cccnc1)N1CCc2ccccc21)c1cccc(Br)c1 (stereo not given) was read as DRD3 agonist -14.8, D1 potentiator -3.4, D1 ag 4.3 and D1 antag 6.9.
Screening COc1cc(/C=C2\CC/C(=C\c3cc(OC)c(OC)c(OC)c3)C2=O)cc(OC)c1OC returned DRD3 agonist -7.9, DRD3 antagonist -4.3, D1 potentiator -3.4, D1 ag 1.9 and D1 antag 2.3.
OC(COc1ccc(Cl)cc1)CN1CCN(c2ccccn2)CC1 (stereo not given) was read as DRD3 agonist 11.8 and DRD3 antagonist -7.8.
For CC(=O)/C=C/n1c(=S)oc2ccccc21 the results were DRD3 agonist -34.3, DRD3 antagonist -85.5*, D1 potentiator -10.1, D1 ag 1.8 and D1 antag -6.1.
Screening CC1=C(C(=O)N(C)C)CC(CC(=O)NC2CCCCC2)C(=O)N1Cc1ccc(F)cc1 (stereo not given) returned DRD3 agonist -11.7 and DRD3 antagonist -14.4.
`CCN1CCN(C(C(=O)NC2CCCC2)c2ccc(Cl)cc2)CC1` (stereo not given) gave DRD3 agonist -0.2, DRD3 antagonist 0.0, D1 potentiator -3.5, D1 ag 0.7 and D1 antag -37.5*.
CC(=O)N1N=C(c2cccc(NS(C)(=O)=O)c2)CC1c1cccs1 (stereo not given) was read as DRD3 agonist 1.3, DRD3 antagonist 7.3, D1 potentiator 2.5, D1 ag -0.2 and D1 antag -7.8.
`COc1ccc(-c2csc3ncnc(Nc4cc(OC)cc(OC)c4)c23)cc1` gave DRD3 agonist 3.8, D1 potentiator 0.5, D1 ag 13.4 and D1 antag 10.5.
Cc1ccc(NC(=O)c2oc3ccc(S(=O)(=O)N4CCC5(CC4)OCCO5)cc3c2C)cc1C was read as DRD3 agonist -12.4, DRD3 antagonist 60.8, D1 potentiator -3.1, D1 ag -2.3 and D1 antag -32.2*!.
Screening Cc1ccc(C(=O)N2CCC(n3nccc3NC(=O)c3ccccc3C)CC2)cn1 returned DRD3 agonist -6.9, DRD3 antagonist 2.9, D1 potentiator 9.9, D1 ag 4.8 and D1 antag -6.6.
Screening O=C(c1cccs1)N1CCC(Cc2ccccc2)CC1 returned DRD3 agonist 3.8, DRD3 antagonist inconclusive, D1 potentiator 6.8, D1 ag 3.0 and D1 antag -5.9.
Screening CC(C)Cn1cnc2c(c(-c3ccccc3)c(-c3ccccc3)n2Cc2ccco2)c1=N returned DRD3 agonist -1.9, DRD3 antagonist -62.0*, D1 potentiator -2.2, D1 ag 34.0* and D1 antag 20.2.
For Cc1ccccc1NC(=O)c1ccc(CN2CCC(Cc3ccccc3)CC2)cc1 the results were DRD3 agonist -19.1, DRD3 antagonist -63.7*, D1 potentiator -19.4, D1 ag 18.0 and D1 antag -57.4*.
